PubChem BioAssay (NCI)
Values joined by “and” are separate entries in the source; they are usually repeats but may differ in a detail not shown here. Equal entries are not always repeated. This is part of a sample that, as a whole, favours compounds with a hit. Of some 79,000 tested, about 15% had one in any assay. Some structures have more than one record in an assay (separate samples or runs), and their calls can disagree. Active and inactive are the calls of the source. Rule as the data show it: active = growth inhibition above about 70%; inactive = the rest.

What was measured:
[1] = NCI Yeast Anticancer Drug Screen. Data for the rad52 strain (AID 147);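 also: 0% = growth of vehicle-treated control cultures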; conditions: S. cerevisiae rad52 mutant growth inhibition, stronger effect = higher value
Summary of the method: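 Inhibition of yeast growth, referenced to vehicle controls, was the measured output for a strain with defective DNA damage repair.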

[2] = NCI Yeast Anticancer Drug Screen. Data for the wt1 strain (AID 149);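 also: 0% = growth of vehicle-treated wt1 cultures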; conditions: S. cerevisiae wt1 strain (SPY 50644) growth inhibition, stronger effect = higher value
Summary of the method: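 wt1 yeast, compound-treated; % growth inhibition vs vehicle control.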

[3] = NCI Yeast Anticancer Drug Screen. Data for the rad50EPP+ strain (AID 151);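 also: 0% = growth of vehicle-treated control cultures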; conditions: S. cerevisiae rad50 mutant strain, stronger effect = higher value
Summary of the method: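 Genetically defined yeast (rad50EPP+, DNA damage repair alteration) is grown with compound, and inhibition of growth is expressed relative to vehicle-treated controls.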

[4] = NCI Yeast Anticancer Drug Screen. Data for the mgt1 strain (AID 153); conditions: S. cerevisiae mgt1 mutant growth inhibition, stronger effect = higher value
Summary of the method: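 In the mgt1 strain, test compounds were added and growth inhibition was determined relative to vehicle-treated controls.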

[5] = NCI Yeast Anticancer Drug Screen. Data for the rad50 strain (AID 155);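 also: 0% = growth of vehicle-only cultures of the same strain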; conditions: S. cerevisiae rad50 strain growth inhibition, stronger effect = higher value
Summary of the method: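 Genetically altered yeast (DNA repair pathway); compound treatment; growth inhibition vs vehicle ctrl.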

[6] = NCI Yeast Anticancer Drug Screen. Data for the mec2-1 strain (AID 157); conditions: S. cerevisiae mec2-1 strain, stronger effect = higher value
Summary of the method: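 Each compound was tested on mec2-1 yeast, a strain altered in DNA damage repair or cell cycle control. Growth inhibition is reported relative to vehicle.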

[7] = NCI Yeast Anticancer Drug Screen. Data for the rad14 strain (AID 159);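 also: 0% = growth of vehicle-treated control cultures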; conditions: S. cerevisiae rad14 strain growth inhibition, stronger effect = higher value
Summary of the method: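 Test compounds were applied to a repair-deficient yeast strain. Its growth was then compared with that of cultures given vehicle alone, and inhibition was expressed relative to those controls.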

[8] = NCI Yeast Anticancer Drug Screen. Data for the sgs1 mgt1 strain (AID 161);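 also: 0% = growth of cultures given vehicle only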; conditions: S. cerevisiae sgs1 mgt1 strain, stronger effect = higher value
Summary of the method: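 Genetically altered yeast, compound exposure, growth inhibition relative to vehicle.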

[9] = NCI Yeast Anticancer Drug Screen. Data for the CLN2oe strain (AID 163);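 also: 0% = growth of vehicle-only control cultures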; conditions: S. cerevisiae CLN2oe strain, stronger effect = higher value
Summary of the method: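 First, the altered yeast strain was treated with each compound; second, its growth was measured; finally, inhibition was derived by comparison with vehicle controls.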

[10] = NCI Yeast Anticancer Drug Screen. Data for the cln2 rad14 strain (AID 165);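 also: 0% = growth equal to vehicle treated cultures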; conditions: S. cerevisiae cln2 rad14 strain, stronger effect = higher value
Summary of the method: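 Test compounds were added to cln2 rad14 yeast cultures; inhibition of growth was then determined by comparison with vehicle treatment.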

[11] = NCI Yeast Anticancer Drug Screen. Data for the bub3 strain (AID 167); conditions: S. cerevisiae bub3 mutant strain, stronger effect = higher value
Summary of the method: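 Yeast carrying a defined mutation is treated with each compound, and growth is compared with that of vehicle-exposed cells to give inhibition.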

[12] = NCI Yeast Anticancer Drug Screen. Data for the wt2 strain (AID 169);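 also: 0% = growth of vehicle-treated yeast cultures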; conditions: S. cerevisiae wt2 strain growth inhibition, stronger effect = higher value
Summary of the method: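 The panel's yeast strains carry defined changes in DNA repair or cell cycle genes. Each strain is grown with compound, and growth loss is scored relative to vehicle.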

[13] = NCI Yeast Anticancer Drug Screen. Data for the mlh1 strain (AID 171);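 also: 0% = growth of vehicle-treated control cultures of the same strain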; conditions: S. cerevisiae mlh1 strain growth inhibition, stronger effect = higher value
Summary of the method: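 Inhibition values reflect reduced yeast growth in the presence of compound, referenced to vehicle controls, using a strain chosen for its alteration in DNA repair or cell cycle control.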

[14] = NCI Yeast Anticancer Drug Screen. Data for the sgs1 strain (AID 173);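 also: 0% = growth of vehicle-only control cultures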; conditions: S. cerevisiae sgs1 mutant, stronger effect = higher value
Summary of the method: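 Vehicle-treated cultures served as reference for growth inhibition of a yeast strain altered in DNA damage repair or cell cycle control after compound exposure.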

[15] = NCI Yeast Anticancer Drug Screen. Data for the mlh1 rad18 strain (AID 175); conditions: S. cerevisiae mlh1 rad18 strain growth inhibition, stronger effect = higher value
Summary of the method: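 Inhibition values reflect reduced growth of mutant yeast versus vehicle-treated controls following compound exposure; the mutations affect DNA damage repair.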

[16] = NCI Yeast Anticancer Drug Screen. Data for the rad18 strain (AID 177); conditions: S. cerevisiae rad18 mutant growth inhibition, stronger effect = higher value
Summary of the method: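 Steps: expose repair-mutant yeast to compound; measure growth; express as inhibition relative to vehicle control.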

[17] = at 5.0 µM (retest, dose inferred, filed as 0.5)
[18] = at 50.0 µM (retest, dose inferred, filed as 5.0)

Measured: growth inhibition

c1ccc(-c2cnc3ccccc3c2)cc1
inactive: [1]; at 1.2 µM 0% | [1]; at 3.7 µM 3% | [1]; at 11.0 µM 0% | [1]; at 33.0 µM 28% | [2]; at 1.2 µM -7% | [2]; at 3.7 µM -8% | [2]; at 11.0 µM -12% | [2]; at 33.0 µM -12% | [3]; at 1.2 µM 7% | [3]; at 3.7 µM 14% | [3]; at 11.0 µM 37% | [4]; at 1.2 µM -5% | [4]; at 3.7 µM -7% | [4]; at 11.0 µM -6% | [4]; at 33.0 µM -6% | [5]; at 1.2 µM -5% | [5]; at 3.7 µM -3% | [5]; [17] -151% and -148% | [5]; at 11.0 µM 14% | [5]; at 33.0 µM 47% | [5]; [18] 37% and 47% | [6]; at 1.2 µM 3% | [6]; at 3.7 µM -3% | [6]; [17] -52% | [6]; at 11.0 µM -12% | [6]; at 33.0 µM -3% | [6]; [18] 31% and 18% | [6]; at 50.0 µM 56.7% and 56.4% | [7]; at 1.2 µM -2% | [7]; at 3.7 µM 0% | [7]; at 11.0 µM -1% | [7]; at 33.0 µM 18% | [8]; [17] -68% and -66% | [8]; [18] 36% and 47% | [8]; at 50.0 µM 62% and 49.7% | [9]; at 1.2 µM -6% | [9]; at 3.7 µM -7% | [9]; at 11.0 µM -1% | [9]; at 33.0 µM 6% | [10]; [17] -68% and -62% | [10]; [18] -49% and -39% | [10]; at 50.0 µM -14.5% and -17.3% | [11]; at 1.2 µM -6% | [11]; at 3.7 µM 0% | [11]; [17] -51% and -54% | [11]; at 11.0 µM 10% | [11]; at 33.0 µM 30% | [11]; [18] 18% and 54% | [11]; at 50.0 µM 46.5% and 63.5% | [12]; at 1.2 µM -4% | [12]; at 3.7 µM -3% | [12]; at 11.0 µM -5% | [12]; at 33.0 µM -6% | [13]; at 1.2 µM 2% | [13]; at 3.7 µM -9% | [13]; at 11.0 µM -7% | [13]; at 33.0 µM -9% | [14]; at 1.2 µM -3% | [14]; at 3.7 µM -5% | [14]; at 11.0 µM -11% | [14]; at 33.0 µM 12% | [15]; [17] -127% and -135% | [15]; [18] -30% and -44% | [15]; at 50.0 µM 55.5% and 45% | [16]; at 1.2 µM -2% | [16]; at 3.7 µM -3% | [16]; at 11.0 µM 0% | [16]; at 33.0 µM 6%
70.1% (active) and 62.7% (inactive): [5]; at 50.0 µM
active: [1]; at 100.0 µM 99% | [2]; at 100.0 µM 98% | [3]; at 33.0 µM 70% | [3]; at 100.0 µM 98% | [4]; at 100.0 µM 96% | [5]; at 100.0 µM 99% | [6]; at 100.0 µM 99% | [7]; at 100.0 µM 99% | [9]; at 100.0 µM 97% | [11]; at 100.0 µM 99% | [12]; at 100.0 µM 98% | [13]; at 100.0 µM 99% | [14]; at 100.0 µM 99% | [16]; at 100.0 µM 99%

OC1(c2ccccc2)CCCc2ccc(Cl)cc21 (stereo unspecified)
inactive: [1]; at 1.2 µM 1% | [1]; at 3.7 µM 2% | [1]; at 11.0 µM 0% | [1]; at 33.0 µM 42% | [2]; at 1.2 µM -1% | [2]; at 3.7 µM -2% | [2]; at 11.0 µM -8% | [2]; at 33.0 µM -4% | [3]; at 1.2 µM 3% | [3]; at 3.7 µM 7% | [3]; at 11.0 µM 13% | [3]; at 33.0 µM 20% | [4]; at 1.2 µM -10% | [4]; at 3.7 µM -15% | [4]; at 11.0 µM -2% | [4]; at 33.0 µM 5% | [5]; at 1.2 µM -3% | [5]; at 3.7 µM 1% | [5]; [17] 10% | [5]; at 11.0 µM -2% | [5]; at 33.0 µM 50% | [5]; [18] 28% | [5]; at 50.0 µM 57.2% | [6]; at 1.2 µM 2% | [6]; at 3.7 µM 5% | [6]; [17] 1% | [6]; at 11.0 µM 0% | [6]; at 33.0 µM 31% | [6]; [18] 11% | [6]; at 50.0 µM 50.2% | [7]; at 1.2 µM 1% | [7]; at 3.7 µM -1% | [7]; at 11.0 µM -1% | [7]; at 33.0 µM 17% | [8]; [17] -3% | [8]; [18] 4% | [8]; at 50.0 µM 56.2% | [9]; at 1.2 µM 1% | [9]; at 3.7 µM 0% | [9]; at 11.0 µM -17% | [9]; at 33.0 µM 20% | [10]; [17] 3% | [10]; [18] 13% | [10]; at 50.0 µM 11.1% | [11]; at 1.2 µM -2% | [11]; at 3.7 µM -10% | [11]; [17] -3% | [11]; at 11.0 µM -14% | [11]; at 33.0 µM -17% | [11]; [18] -13% | [11]; at 50.0 µM -16.4% | [12]; at 1.2 µM 0% | [12]; at 3.7 µM -2% | [12]; at 11.0 µM -7% | [12]; at 33.0 µM 7% | [13]; at 1.2 µM 1% | [13]; at 3.7 µM 3% | [13]; at 11.0 µM 0% | [13]; at 33.0 µM 30% | [14]; at 1.2 µM 0% | [14]; at 3.7 µM 0% | [14]; at 11.0 µM 0% | [14]; at 33.0 µM 33% | [15]; [17] 0% | [15]; [18] 39% | [15]; at 50.0 µM 53.8% | [16]; at 1.2 µM 0% | [16]; at 3.7 µM 4% | [16]; at 11.0 µM 3% | [16]; at 33.0 µM 40%
active: [1]; at 100.0 µM 99% | [2]; at 100.0 µM 98% | [3]; at 100.0 µM 74% | [4]; at 100.0 µM 99% | [5]; at 100.0 µM 99% | [6]; at 100.0 µM 99% | [7]; at 100.0 µM 99% | [9]; at 100.0 µM 99% | [11]; at 100.0 µM 98% | [12]; at 100.0 µM 99% | [13]; at 100.0 µM 99% | [14]; at 100.0 µM 99% | [16]; at 100.0 µM 99%
